Results reported in PubChem BioAssay (NCATS).
Records with an inconclusive call do not appear. A call without a number means that no potency is given here. Active and inactive are the calls of the source. Calls follow the shape of the dose curve; as a rule, active = well fitted inhibition curve with a large enough effect; inconclusive = small, poorly fitted or top-dose-only effect; inactive = flat fitted curve, though single readings scatter.

Molecular target: Luciferin 4-monooxygenase (Photinus pyralis) (UniProt P08659)
Sequence (P08659 whole entry, looked up): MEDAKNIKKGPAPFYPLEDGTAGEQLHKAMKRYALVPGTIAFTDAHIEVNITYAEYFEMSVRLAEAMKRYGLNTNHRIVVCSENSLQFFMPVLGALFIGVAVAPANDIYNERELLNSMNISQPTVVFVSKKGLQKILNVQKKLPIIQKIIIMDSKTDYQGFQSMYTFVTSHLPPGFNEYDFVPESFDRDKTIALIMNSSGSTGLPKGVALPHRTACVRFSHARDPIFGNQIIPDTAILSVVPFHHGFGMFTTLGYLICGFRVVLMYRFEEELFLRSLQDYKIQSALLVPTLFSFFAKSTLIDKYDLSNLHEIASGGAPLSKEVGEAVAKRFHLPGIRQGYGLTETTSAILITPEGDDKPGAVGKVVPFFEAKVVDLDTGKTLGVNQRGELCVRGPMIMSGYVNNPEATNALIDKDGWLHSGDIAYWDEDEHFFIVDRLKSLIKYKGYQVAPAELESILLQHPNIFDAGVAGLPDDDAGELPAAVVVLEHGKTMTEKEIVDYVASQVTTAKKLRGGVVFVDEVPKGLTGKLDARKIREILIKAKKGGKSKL
Assay: Biochemical firefly luciferase enzyme assay for NPC (AID 624030); also: nearly all actives have a fitted effect of over 70% in size
Settings: purified P. pyralis luciferase, luminescence, 5 min; series mostly up to 58.6 µM
Outline: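 Purified P. pyralis luciferase at 10 nM in 50 mM Tris Acetate (final), luminescence read within 5 minutes of enzyme addition to compounds. Activity normalised to PTC124 versus DMSO; concentration-response curves classed by r2, magnitude and activity.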
Potency is read from the fitted curve at half-maximal effect.

Row | Compound | Potency
1 | Clc1ccc(COC(Cn2ccnc2)c2ccc(Cl)cc2Cl)cc1 (centres undefined) | inactive
2 | O=C(CCCCCCC(=O)Nc1ccccc1)NO | inactive
3 | CC(=O)CCCCn1c(=O)c2c(ncn2C)n(C)c1=O | inactive
4 | O=C(NCCN1CCOCC1)c1ccc(Cl)cc1 | inactive
5 | CN1C[C@H]2c3ccccc3Oc3ccc(Cl)cc3[C@@H]2C1 | inactive
6 | N#C[C@H]1C[C@H]2C[C@@H]2N1C(=O)[C@@H](N)C12CC3CC(CC(O)(C3)C1)C2 | inactive
7 | CC1(C)O[C@H]2C[C@@H]3[C@H]4CCC5=CC(=O)C=C[C@]5(C)[C@@]4(F)[C@@H](O)C[C@]3(C)[C@]2(C(=O)CO)O1 | inactive
8 | CCN(CC)C(=O)c1ccc(O)c(OC)c1 | inactive
9 | COc1cc2ncnc(Nc3ccc(F)c(Cl)c3)c2cc1OCCCN1CCOCC1 | inactive
10 | CCOC(=O)O[C@]1(C(=O)OCCl)CC[C@@H]2[C@H]3CCC4=CC(=O)C=C[C@]4(C)[C@@H]3[C@@H](O)C[C@@]21C | inactive
11 | CCN(CC)CCNC(=O)c1ccc(N)cc1 | inactive
12 | C[C@@H](O)[C@H]1C(=O)N2C(C(=O)O)=C(S[C@@H]3CN[C@H](C(=O)N(C)C)C3)[C@H](C)[C@H]12 | inactive
13 | O=C(O)CCc1nc(-c2ccccc2)c(-c2ccccc2)o1 | inactive
14 | CCCCCN(C)CCC(O)(P(=O)(O)O)P(=O)(O)O | inactive
15 | CC(C)(C)c1ccc(C(O)CCCN2CCC(C(O)(c3ccccc3)c3ccccc3)CC2)cc1 (centres undefined) | inactive
16 | NC(N)=Nc1nc(CSCC/C(N)=N/S(N)(=O)=O)cs1 | inactive
17 | CN1[C@@H]2CCC[C@@H]1CC(NC(=O)c1nn(C)c3ccccc13)C2 (some centres undefined) | inactive
18 | CC(=O)Oc1cc2c(s1)CCN(C(C(=O)C1CC1)c1ccccc1F)C2 (centres undefined) | inactive
19 | NC[C@@H]1O[C@@H](O[C@H]2[C@@H](O)[C@H](O[C@@H]3[C@@H](O)[C@@H](N)C[C@H](N)[C@H]3O[C@H]3O[C@H](CN)[C@@H](O)[C@@H](O)[C@H]3N)O[C@H]2CO)[C@H](N)[C@@H](O)[C@@H]1O | inactive
20 | C[N+](C)(C)CCCCCC[N+](C)(C)C | inactive
21 | Cc1nnc(C(C)C)n1C1C[C@H]2CC[C@@H](C1)N2CC[C@H](NC(=O)C1CCC(F)(F)CC1)c1ccccc1 (some centres undefined) | inactive
22 | CCN(CC)CCOC(=O)c1ccc(N)cc1 | inactive
23 | CCN1CCC[C@H]1CNC(=O)c1cc(S(N)(=O)=O)ccc1OC | inactive
24 | O=C(O)c1c(Cl)c(Cl)c(Cl)c(Cl)c1-c1c2cc(I)c(=O)c(I)c-2oc2c(I)c(O)c(I)cc12 | 25.6 µM (active)
25 | O=C1NCC2(CCN(CCc3ccccc3)CC2)O1 | inactive
26 | COCCCCC(=NOCCN)c1ccc(C(F)(F)F)cc1 | inactive
27 | O=C1Nc2ccc(Cl)cc2C(C#CC2CC2)(C(F)(F)F)O1 (centres undefined) | inactive
28 | COc1ccc(Cc2nccc3cc(OC)c(OC)cc23)cc1OC | inactive
29 | Cc1cnc(C(=O)O)c[n+]1[O-] | inactive
